# Test results as given in PubChem BioAssay (Tox21).
# Results filed as inconclusive are left out. A number with no mark means an inactive call. Active and inactive are the calls of the source. The call rests on the fitted dose curve.
# Molecular target: Beta-2 adrenergic receptor (Homo sapiens) (UniProt P07550)
# Assay: Adrenergic beta2 receptor (ADRB2) small molecule agonists, cell-based qHTS assay (AID 1963593)
# Settings: CHO-ADRB2 cells, cAMP HTRF, 30 min; series mostly up to 92.4 µM; activation: at the top concentration
# Description: National Center for Advancing Translational Sciences [NCATS]
# Division of Preclinical Innovation [DPI]
# U.S. Environmental Protection Agency [EPA]
# National Institutes of Environmental Health Sciences [NIEHS]
# National Toxicology Program [NTP]
# U.S. Food and Drug Administration [FDA]
# Beta adrenergic receptors (Beta-ARs) belong to the G-protein coupled receptor (GPCR) superfamily, includes three subtypes - beta1, beta2, and beta3. Beta1-AR is the predominant receptor subtype expressed in the heart, and beta2-AR is expressed in the kidney, lung, blood vessel and in the heart, and beta3 is found in the adipocytes. Beta1 and 2 ARs couple to Gs protein and elevate cyclic adenosine mono phosphate (cAMP), which activates protein kinase A and leads to the downstream signaling responsible for the physiological actions. Beta-AR agonists or antagonists are the most prescribed therapeutic agents for heart failure and asthma, and these were one of the first target receptors for the rational drug design. Tox21 10K compound library was screened using the cAMP-Gs dynamic assay (Cisbio Bioassays, Shelton, CT) to identify agonists/antagonists of the Gs-coupled human adrenergic, beta2 receptor (ADRB2) in the CHO-ADRB2 cell line (Codex BioSolutions, Inc. Gaithersburg, MD), which stably over-expresses ADRB2. The principle of cAMP-Gs dynamic assay is based on HTRF technology, which facilitates the fluorescence resonance energy transfer (FRET) between donor Europium cryptate and acceptor d2-labeled cAMP. The cAMP generated within cells competes with the red acceptor, d2-labled cAMP, for binding to the monoclonal anti-cAMP-cryptate (Europium donor). An increase in intracellular cAMP leads to the disruption of FRET signal, and the signal is inversely proportional to the cAMP concentration. Isoproterenol HCl (Sigma-Aldrich, St. Louis, MO) was used as a positive control in the screening.
# Tox21 Assay Protocol Summary:
# CHO-ADRB2 cells were dispensed at 1,000/well in 4uL assay medium into white/solid 1536-well plates (Greiner Bio-One North America Inc., Monroe, NC) using a Multidrop Combi dispenser (ThermoFisher Scientific, Waltham, MA). The assay plates were incubated at 37C and 5% CO2 for an overnight (18-20hr). Then positive control and test compounds dissolved in DMSO were transferred to the assay plates at 23nL using a Pintool station (Wako, San Diego, CA). Following the compound and positive control transfer, 1uL stimulation mix containing 100uM IBMX and 25uM Ro-20-1724 was added to each well of the assay plates using BioRAPTR Flying Reagent Dispenser (FRD, Beckman Coulter, Brea, CA). The assay plates were incubated at room temperature for 0.5hr. Then 2.5ul each d2-labled cAMP and anti-cAMP-cryptate solutions were added separately to each well of the assay plates using an FRD and the assay plates were incubated at room temperature for 1hr.
# On the % scale 0 is the no-effect control and ±100 the full control effect.
# Beta-2 adrenergic receptor (Homo sapiens), sequence (P07550 whole entry, looked up): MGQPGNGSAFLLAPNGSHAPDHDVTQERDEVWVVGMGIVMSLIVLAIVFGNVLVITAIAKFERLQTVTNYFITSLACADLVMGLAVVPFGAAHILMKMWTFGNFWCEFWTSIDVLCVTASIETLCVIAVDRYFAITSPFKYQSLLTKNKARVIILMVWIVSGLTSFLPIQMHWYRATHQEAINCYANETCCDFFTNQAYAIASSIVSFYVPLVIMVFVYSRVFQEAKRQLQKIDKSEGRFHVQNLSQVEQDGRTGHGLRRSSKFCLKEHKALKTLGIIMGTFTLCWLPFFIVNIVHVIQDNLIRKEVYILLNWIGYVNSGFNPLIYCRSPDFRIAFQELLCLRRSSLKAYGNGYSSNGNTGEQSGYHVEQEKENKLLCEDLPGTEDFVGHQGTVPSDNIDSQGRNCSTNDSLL
SMILES,activation,Potency
CC1=CC[C@H]2C[C@@H]1C2(C)C,15.8%,–
CCC(=O)/C=C/C1C(C)=CCCC1(C)C (stereo not given),-8.92%,–
NNCCc1ccccc1,–,inactive
CC(C)[N+](C)(CCOC(=O)C1c2ccccc2Oc2ccccc21)C(C)C,5.1% [at 42.5 µM],–
CC(=O)OC/C=C(C)/C=C/C=C(C)/C=C/C1=C(C)CCCC1(C)C,–,inactive
Cc1ccccc1C=O,7.79%,–
O=C1C(N(CO)C(=O)NCO)N(CO)C(=O)N1CO (stereo not given),3.07% [at 42.5 µM],–
CC(=O)Nc1cccc(O)c1,11.5% [at 42.5 µM],–
CCCCC1C(=O)N(c2ccccc2)N(c2ccccc2)C1=O,8.15% [at 42.5 µM],–
CCCCOCCOC(=O)c1ccccc1C(=O)OCCOCCCC,2.33%,–
O=C(O)CCCC[C@@H]1SC[C@@H]2NC(=O)N[C@@H]21,-15.6%,–
C[C@@H](O)[C@H]1C(=O)N2C(C(=O)O)=C(S[C@@H]3CN[C@H](C(=O)N(C)C)C3)[C@H](C)[C@H]12,-15.2% [at 42.5 µM],–
COC(=O)/C=C\C(=O)OC,8.45% [at 42.5 µM],–
CC12CCC(CC1)C(C)(C)O2,-37.1%,–
COc1ccc(O)cc1,16.1%,–
CCCCCC(=O)O,–,inactive
CC1=CCC2CC1C2(C)C (stereo not given),18.8%,–
c1ccc2n[nH]nc2c1,0.983%,–
C=CCOC(=O)C(=C)C,–,inactive
O=C1O[C@H]([C@@H](O)CO)C(O)=C1O,–,inactive

SMILES,activation,Potency
O=C(O)c1cn(-c2ccc(F)cc2)c2cc(N3CCNCC3)c(F)cc2c1=O,-25.8% [at 19 µM],–
Oc1ccccc1,–,inactive
Cc1cc(=O)[nH]c(C(C)C)n1,–,inactive
C[C@]12C=CC(=O)C=C1CC[C@@H]1[C@@H]2[C@@H](O)C[C@@]2(C)[C@H]1CC[C@]2(O)C(=O)CO,-26.4%,–
CC(=O)c1ccc(O)cc1,-23.9%,–
C=CCOC(=O)c1ccccc1C(=O)OCC=C,-5.43%,–
COC(=O)c1ccccc1O,8.89%,–
CC(=O)c1ccc(S(=O)(=O)NC(=O)NC2CCCCC2)cc1,–,inactive
COc1ccccc1OCC(O)CO (stereo not given),-11.7% [at 42.5 µM],–
CC1=C(/C=C/C(C)=C/C=C/C(C)=C/CO)C(C)(C)CCC1,5.81%,–
COC(C)COC(C)COC(C)CO (stereo not given),-0.264%,–
OC1C(O)C(O)C(O)C(O)C1O (stereo not given),19.6% [at 42.5 µM],–
CC(C)(Oc1ccc(Cl)cc1)C(=O)O,–,inactive
Nc1ccccc1[N+](=O)[O-],3.09%,–
CNNCc1ccc(C(=O)NC(C)C)cc1,–,inactive
Cc1cc(CC(=O)O)n(C)c1C(=O)c1ccc(Cl)cc1,-17.8% [at 42.5 µM],–
OCCCc1ccccc1,14%,–
OCCOCCOCCOCCO,-9.32%,–
O=C(O)CN(CC(=O)O)CC(=O)O,6.95%,–
Cc1ccc(C(C)C)cc1,–,inactive
